Source: PubChem BioAssay AID1210 (NMMLSC, 2008)
Calls of active or inactive are those of the source.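 Rule for the calls: active = blocks over 70% of labeled estradiol binding at 10 µM, or over a set limit at 100 nM; inactive = the rest.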

What follows are molecules tested against Estrogen receptor beta (Homo sapiens) (UniProt Q92731) (assay: ERbeta ligand binders by competition, primary screen, cell-based, Cos7 ERbeta-GFP, flow cytometry (AID 1210;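 note: 0% = DMSO vehicle wells and 100% = complete loss of labeled estradiol signal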)). Settings: fluorescent estrogen binding, at 10 µM, stronger effect = higher value.
Chain of Estrogen receptor beta (Homo sapiens) (Q92731 whole entry, looked up): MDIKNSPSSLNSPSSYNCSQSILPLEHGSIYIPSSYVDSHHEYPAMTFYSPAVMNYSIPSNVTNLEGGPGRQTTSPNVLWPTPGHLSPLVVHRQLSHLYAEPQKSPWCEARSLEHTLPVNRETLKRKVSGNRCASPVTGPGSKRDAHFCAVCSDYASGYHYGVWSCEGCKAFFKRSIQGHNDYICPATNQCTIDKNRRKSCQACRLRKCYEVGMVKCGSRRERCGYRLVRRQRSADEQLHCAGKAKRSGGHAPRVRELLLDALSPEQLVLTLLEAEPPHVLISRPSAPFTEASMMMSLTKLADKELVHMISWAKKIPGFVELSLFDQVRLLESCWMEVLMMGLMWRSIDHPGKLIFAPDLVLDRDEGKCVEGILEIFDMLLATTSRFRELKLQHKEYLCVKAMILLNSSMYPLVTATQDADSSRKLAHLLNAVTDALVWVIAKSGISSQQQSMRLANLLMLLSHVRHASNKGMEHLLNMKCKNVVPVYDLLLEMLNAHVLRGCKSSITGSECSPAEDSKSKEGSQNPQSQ

SMILES	inhibition
CCC1(CC)NC(=O)N(CC(=O)Nc2sc3c(c2C(N)=O)CCC3)C1=O	16% (inactive)
c1coc(C2Nc3ccccc3C3OCCC23)c1 (stereo not given)	0% (inactive)
O=C(NCCN1CCOCC1)c1cnn2c(-c3ccccc3)cc(-c3ccccc3)nc12	47% (inactive)
COc1ccc(C2CC(c3c(-c4ccccc4)c4cc(Cl)ccc4[nH]c3=O)=NN2S(C)(=O)=O)cc1OC (stereo not given)	1% (inactive)
COc1ccc2cc3c(N)nn(C(=O)Cc4ccc(Cl)cc4)c3nc2c1	37% (inactive)
Nc1ccc(-c2nc3ccc([N+](=O)[O-])cc3[nH]2)cc1	61% (inactive)
CCCNC(=O)c1ccc2c(c1)C1C3CCC(C3)C1C(c1ccccc1)N2 (stereo not given)	54% (inactive)
O=c1c2c([nH]c3ccccc13)C(=C1CCCC1)CC2	42% (inactive)
COc1ccc(N2C(=O)c3ccccc3NC2c2ccc(OC)c(CSc3ccccn3)c2)cc1 (stereo not given)	36% (inactive)
C1=C(N2CCOCC2)/C(=C/c2nc3ccccc3[nH]2)CC1	26% (inactive)
O=C(Cc1cccs1)Nc1nncs1	26% (inactive)
COc1ccccc1C1Nc2c(C(=O)O)cccc2C2C3CCC(C3)C12 (stereo not given)	21% (inactive)
CC(C)CN(C(=O)COC(=O)c1cc2c(s1)CCC2)C1CCS(=O)(=O)C1 (stereo not given)	25% (inactive)
Nc1ccc2nn(-c3cccc4ccccc34)nc2c1	28% (inactive)
O=c1oc2c(CN3CCCC3)c(O)ccc2c2c1CCC2	22% (inactive)
CC12CCC(=O)N1C(C(=O)OCC(=O)Nc1sccc1C#N)CS2 (stereo not given)	37% (inactive)
COC(=O)c1cnn2c(C(F)(F)F)cc(-c3ccco3)nc12	27% (inactive)
N#Cc1c(NCCN)nc(NCc2ccccc2)c2c1CCN(Cc1ccccc1)C2	42% (inactive)
CCOc1ccc(NS(=O)(=O)c2ccc3c(c2)[C@H]2C=CC[C@H]2[C@@H](c2cccc([N+](=O)[O-])c2)N3)cc1	0% (inactive)
CCCCn1c(NC(=O)CC)c(C#N)c2nc3ccccc3nc21	47% (inactive)
Cc1ccccc1CSCC(=O)NC(=O)NCc1ccco1	27% (inactive)
Fc1ccc2c(c1)C1C=CCC1C(c1cc3c(cc1Br)OCO3)N2 (stereo not given)	0% (inactive)

Same assay, conditions: fluorescent estrogen binding, ligand binding inhibition, at 0.1 µM, stronger effect = higher value

SMILES	inhibition [%]
CN1C(=O)CC(C(=O)O)SC1=Nc1cc(Cl)c(O)c(Cl)c1 (stereo not given)	14
O=c1oc2ccccc2cc1-c1ccc(O)cc1	3
Cc1ccc(NC(=O)CSc2nnnn2-c2ccc3c(c2)OCO3)cc1C	34
Cc1ccc(N=Cc2c(O)n(-c3ccc4c(c3)OCO4)c(=O)c3ccccc23)cc1	21
O=c1cc(O)c2sc(Nc3ccc(F)cc3)nc2[nH]1	9
O=C(COC(=O)CN1C(=O)c2ccccc2C1=O)Nc1ncc(Cl)cc1Cl	16
COc1ccc(C2Nc3ccccc3C(=O)N2c2ccc(Cl)cc2)cc1Cn1cc([N+](=O)[O-])cn1 (stereo not given)	36
CCC1(CC)NC(=O)N(CC(=O)Nc2sc3c(c2C(N)=O)CCC3)C1=O	5
O=C(NCCN1CCOCC1)c1cnn2c(-c3ccccc3)cc(-c3ccccc3)nc12	21
COc1ccc(C2CC(c3c(-c4ccccc4)c4cc(Cl)ccc4[nH]c3=O)=NN2S(C)(=O)=O)cc1OC (stereo not given)	64
COc1ccc2cc3c(N)nn(C(=O)Cc4ccc(Cl)cc4)c3nc2c1	12
O=c1c2c([nH]c3ccccc13)C(=C1CCCC1)CC2	11
C1=C(N2CCOCC2)/C(=C/c2nc3ccccc3[nH]2)CC1	20
O=C(Cc1cccs1)Nc1nncs1	16
CC(C)CN(C(=O)COC(=O)c1cc2c(s1)CCC2)C1CCS(=O)(=O)C1 (stereo not given)	28
CC12CCC(=O)N1C(C(=O)OCC(=O)Nc1sccc1C#N)CS2 (stereo not given)	47
CCCCn1c(NC(=O)CC)c(C#N)c2nc3ccccc3nc21	17
Cc1ccccc1CSCC(=O)NC(=O)NCc1ccco1	35
